ATXN2 expr inh – ATXN2 expression inhibition; HEK-293 ATXN2-luciferase reporter, luminescence, 24 h; Potency, µM (highest dose often 57 µM), inactives show top-dose activity change, negative = inhibition, usual class: inhibitors; hit rate 0.72% among 360,000; note: potency is the fitted concentration of half-maximal effect; % is set by controls: 0 for no effect and ±100 for the full control effect; nearly all actives have a fitted effect of over 55% in size
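ATXN2-luciferase reporter cells (luciferase flanked by upstream and downstream ATXN2 gene portions) were treated 24 h at 37 °C with compounds at up to 57 uM. SteadyGlo luminescence gave expression; GF-AFC fluorescence gave viability.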
S2 tox – viability counter-screen for ATXN expression inhibitors. S2 cells (HEK-293 line with an ATXN2-luciferase reporter) viability, CellTiter-Fluor protease fluorescence, 24 h. Potency, µM (titrated, usually from 56.7 µM), usual class: cytotoxic. hit rate 0.49% among 400,000. AID 651635; note: potency is the fitted concentration of half-maximal effect; nearly all actives have a fitted effect of over 40% in size
DRD3 antagonist – blocks the human D3 dopamine receptor | D3R cells, DiscoveRx beta-arrestin luminescence, antagonist mode; active compounds read low | max response, negative = inhibition, % | hit rate 2.5% among 360,000 | AID 652054; in the data active = max response below about -50%; inconclusive = no clear call, values can overlap the other calls; note: % is set by controls: 0 for no effect and ±100 for the full control effect
Target sequence (P35462 whole entry, looked up): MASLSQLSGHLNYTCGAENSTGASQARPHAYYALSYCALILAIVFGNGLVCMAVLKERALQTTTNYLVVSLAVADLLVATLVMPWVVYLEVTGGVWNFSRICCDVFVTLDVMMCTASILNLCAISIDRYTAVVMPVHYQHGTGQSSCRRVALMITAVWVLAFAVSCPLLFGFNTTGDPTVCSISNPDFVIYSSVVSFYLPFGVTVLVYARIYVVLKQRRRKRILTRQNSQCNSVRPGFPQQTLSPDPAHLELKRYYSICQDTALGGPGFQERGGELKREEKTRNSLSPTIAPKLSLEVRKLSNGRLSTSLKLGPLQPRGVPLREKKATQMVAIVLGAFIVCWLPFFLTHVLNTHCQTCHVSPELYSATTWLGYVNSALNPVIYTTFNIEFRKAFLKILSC
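Cells expressing the human receptor were seeded at 1500 cells/well, incubated overnight at 37 degrees C in 5% CO2, then exposed to library compounds with dopamine controls for 90 minutes at 37 degrees C before luminescent detection.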
IL1B secr inh – blocks inflammasome-driven IL-1 beta release; THP-1 LPS/ATP IL-1B secretion, AlphaLISA, 16 h; active compounds read low; activity change, % at 57.5 µM; hit rate 4.7% among 360,000; AID 743279; in the data active = activity change below about -50%; inconclusive = mostly about -30% to -49%; note: % is set by controls: 0 for no effect and ±100 for the full control effect
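THP-1 cells pretreated 1 hr with compounds (up to 57.5 uM final), then stimulated with LPS (250 ng/mL final) plus ATP (1.25 mM final); secreted IL-1B measured by AlphaLISA after 16 hr, decreased signal indicating inhibition.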
DRD3 agonist – D3 dopamine receptor (human) agonism | P35462 | D3R DiscoveRx beta-arrestin cells, luminescence, 90 min | max activation, % | hit rate 0.58% among 410,000 | AID 652048; in the data active = max activation above about 30%; note: 0% is about no effect
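Agonist mode: compounds and dopamine controls were applied to plated cells for 90 min at 37 degrees C after an overnight attachment at 1500 cells/well. Luminescent read-out followed 30 - 60 minutes at room temperature with DiscoveRx detection reagent.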
a7 integrin act – activates integrin-mediated alleviation for muscular dystrophy | alpha7betagal myoblasts, beta-gal FDG fluorescence, 48 h | Potency, µM (highest dose often 38.3 µM), for inactives: top-dose activation, hits mostly activators | hit rate 0.064% among 350,000;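 note: potency is the fitted concentration of half-maximal effect; 100% = response of the positive control SU9516; nearly all actives have a fitted effect of over 60% in size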
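alpha7betagal+/- myoblasts (passage 13, 250/well) treated 48 h at 37C with compounds at 1:260 dilution of DMSO stock. Lysed, then beta-galactosidase activity read as FDG fluorescence (ex 480/em 540) after 30 min, with pre-read for autofluorescence.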
* = called active by the depositor; i = inactive; ? = inconclusive; nt = no result given; ! = not confirmed by another sample; [ ] = remark or other dose. This is a sample that favours compounds with a hit; in the whole collection about 7% have one here. Unless noted, calls come from the whole dose curve; as a rule, active = well fitted curve in the direction sought with a large enough effect; inconclusive = small, poorly fitted or top-dose-only effect, or another doubt; inactive = no such curve, though single readings can be large; an effect the other way counts as inactive or inconclusive.

SMILES | ATXN2 expr inh | S2 tox | DRD3 antagonist | IL1B secr inh | DRD3 agonist | a7 integrin act
CN[C@H]1C[C@@H](N)[C@H](O)[C@@H](O[C@@H]2O[C@H](CO)[C@H](O)[C@@H]3OC4(O[C@H]23)O[C@H](C(N)CO)[C@H](O)[C@H](O)[C@H]4O)[C@@H]1O (some centres undefined) | nt | i | nt | nt | -3 | nt
C[C@]12C=CC(=O)C=C1CC[C@@H]1[C@@H]2CC[C@]2(C)OC(=O)CC[C@@H]12 | nt | nt | nt | nt | -7 | nt
C=CCOC(=O)N1Cc2ccccc2-n2nncc2C1 | -6% | i | 0 | 7 | -8 | 2%
N#Cc1ccccc1OCC(=O)N1CCN(CC(=O)Nc2ccc(F)cc2)CC1 | 9% | i | 11 | 10 | -9 | 3%
Clc1cccc(N2Cc3cc(-c4ccccc4)ccc3-n3nncc3C2)c1 | 22µM* | nt | -23 | -110* | -4 | nt
COC(=O)C1=C(c2cccc(OCc3ccccc3)c2)C[C@@H]2CC[C@H]1N2C(=O)NC1CCN(Cc2ccccc2)CC1 | ? | nt | -120* | -63* | -49 | -48%
O=C(CCCN1CCC(n2c(=O)[nH]c3ccccc32)CC1)c1ccc(F)cc1 | ? | i | -103* | -28 | -45 | nt
Cn1cccc1C1CCCN1CC(=O)Nc1ccc(C#N)c(Cl)c1 (centres undefined) | -34% | i | -9 | -20 | -2 | 1%
CSc1ccc(CN2CCN(C(=O)COc3ccc(C)cc3)CC2)cc1 | -21% | i | ? | -22 | -8 | 20%
COc1ccc(C(=O)C2CCCN(Cc3ccon3)C2)c(OC)c1 (centres undefined) | -15% | i | -9 | 13 | -10 | 1%
CCOc1ccccc1N1C(=O)NC(=O)/C(=C/c2ccc3c4c(cccc24)CC3)C1=O | -4% | i | -52* | -89* | 1 | -9%
O=C(Nc1ccc(Cl)cc1)OC1CN2CCC1CC2 (centres undefined) | 35% | i | 0 | -52* | -4 | -21%
CCc1ccc(CN2CCN(Cc3ccc(SC)cc3)CC2)cc1 | -35% | ? | ? | -91* | -19 | -26%
O=C(c1ccc2c(c1)OCO2)C1CCCN(Cc2ccc(F)c(F)c2)C1 (centres undefined) | 0% | i | -52* | 0 | -9 | 20%
O=c1[nH]c(=O)n(-c2cccc3ccccc23)c(O)c1C=NCc1ccc2c(c1)OCO2 | 4% | i | -63* | 0 | -1 | 3%
COc1cc(OC)c(OC)cc1CNC(C)C(O)c1ccccc1 (centres undefined) | -4% | i | -67* | -7 | 1 | 2%
Nc1c2c(nc3sc4c(c13)CCCCC4)CCCC2 | -14% | ? | 2 | -83* | 2 | -42%
CN1CCN(C(=O)COc2ccc(-c3nc4ccccc4s3)cc2)CC1 | ? | i | ? | -60* | -14 | -1%
CN1CCC(c2c[nH]c3ccc(O)cc23)CC1 | 2% | i | ? | 0 | -1 | nt
CC(C)N1CCN(Cc2ccccc2C(F)(F)F)CC1CCO (centres undefined) | -17% | i | -53* | -2 | -11 | ?
Cc1ccc2c(c1)NP(=S)(Oc1ccccc1)N2 (centres undefined) | 57% | i | -15 | -6 | 1 | -1%
CSc1ncc(CN2CCCC(C(=O)c3cccc(Cl)c3)C2)cn1 (centres undefined) | -13% | i | -8 | -13 | -15 | -3%
Fc1cccc(F)c1CN1CCN(c2ccc(Cl)cc2)CC1 | -12% | nt | -16 | 8 | -12 | -25%
CC1CN=C(NCc2ccc(F)cc2)S1 (centres undefined) | 8% | i | 0 | -8 | 0 | 16%
C/C=C1/CN2[C@@H]3C4CO[C@@H]3c3c([nH]c5cc(OC)ccc35)[C@@H]2CC14 (some centres undefined) | 2% | i | 17 | 3 | 8 | 5%
SMILES | ATXN2 expr inh | S2 tox | DRD3 antagonist | IL1B secr inh | DRD3 agonist | a7 integrin act
COC(=O)C1=C(c2ccccc2OCc2ccccc2)C[C@@H]2CC[C@H]1N2C(=O)NC1CCN(Cc2ccccc2)CC1 | ? | ? | -85* | -65* | -71 | -28%
CCC(C)NC(=O)c1c(N)n(CC2CCCO2)c2nc3ccccc3nc12 (centres undefined) | -19% | nt | 1 | -57* | 3 | -2%
COC(=O)C1=C(c2ccc(F)cc2OCc2ccccc2)C[C@@H]2CC[C@H]1N2C(=O)NC1CCN(Cc2ccccc2)CC1 | ? | 14µM* | -108* | ? | -8 | -43%
Cc1cccc(OCC(=O)N2CCN(Cc3ccncc3)CC2)c1 | 6% | i | -77* | 11 | -6 | -1%
c1ccc(CNCCc2c[nH]c3ccccc23)cc1 | nt | i | -26 | -10 | -2 | -29%
CC(C)NC(C)Cc1ccc(I)cc1 (centres undefined) | -5% | i | -89* | -17 | -21 | nt
N#Cc1cc(NC(=O)c2ccc(Cl)cc2)ccc1Sc1ccccc1 | ? | ? | 0 | -61* | -16 | nt
O=C(O)CNC1c2ccccc2CSc2ccccc21 (centres undefined) | 1% | i | 3 | 9 | -2 | ?
O=C1NC(=O)C(CCc2ccncc2)(CCc2ccncc2)C(=O)N1CCc1ccccc1 | 8% | i | 11 | 13 | 9 | 3%
Cc1ccc(-c2cc(-c3ccc(C)cc3)[n+](-c3ccc(C(=O)[O-])cc3)c(-c3ccc(C)cc3)c2)cc1 | 0% | i | 7 | 21 | -16 | 2%
CCN1CCN(Cc2ccc(C)cc2)CC1 | 0% | i | ? | 9 | 1 | 14%[7.66 µM]
Clc1ccc2c(c1)C(c1ccccc1Cl)=NCc1nnc(N3CCN(CCSc4ccccc4)CC3)n1-2 | -31% | ? | -6 | 28 | 1 | -20%
CC1(C)CSC(Nc2ccc(F)c(Cl)c2)=N1 | 25% | ? | 0 | 3 | 0 | -14%
CCO[C@H]1O[C@@H]2OC3(C)CC[C@H]4[C@H](C)CC[C@@H]([C@H]1C)[C@@]24OO3 | -8% | i | nt | nt | nt | nt
C[n+]1c(-c2ccccc2)cc(-c2ccc(Cl)cc2)cc1-c1ccccc1 | ? | i | 2 | -83* | -3 | 14%
C[C@]12CCC3C(CC[C@H]4C[C@H](O)CC[C@]34C)C1C[C@H](O)[C@@H]2O (some centres undefined) | 9% | i | 12 | 26 | -3 | 16%
CCOc1cccc(CC(=O)NCc2ccc3c(c2)CCN3C(=O)c2cccc(C)c2)c1OCC | ? | 28µM* | nt | nt | 3 | nt
CC(CN1CCOCC1)C(C#N)(c1ccccc1)c1ccccc1 (centres undefined) | -5% | i | 7 | 4 | -15 | -23%
O=[N+]([O-])c1ccc(Sc2nc3ccccc3o2)c([N+](=O)[O-])c1 | ? | nt | -21 | -101* | -25 | -56%
CC(N[C@H]1C[C@H]1c1ccccc1)c1ccc2c(c1)OCCO2 (some centres undefined) | 9% | nt | nt | nt | nt | nt
CC(C)C[C@H]1C(=O)N2CCC[C@H]2[C@]2(O)O[C@](NC(=O)C3C=C4c5cccc6[nH]c(Br)c(c56)C[C@H]4N(C)C3)(C(C)C)C(=O)N12 (some centres undefined) | -35% | i | -55* | -27 | 21 | nt
CC(C)(C)NC(=S)N1Cc2ccccc2-n2nncc2C1 | -5% | i | ? | 9 | -9 | 10%

Screens from PubChem BioAssay.
